Assay results reported in PubChem BioAssay AID1508600 (Functional Genomics Laboratory (NCATS/FGL), 2020).
In all, about 53,000 sequences went through this assay and about 3,700 (7%) were called active. This is one part of a sample in which actives are shown more often than they occur.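 How the source made its calls: active means gene knockdowns whose robust z-score for IL-1 alpha signal is at least 2 or at most -2, so actives lie on both sides; inactive means the rest.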

assay: Components of the Cytosolic LPS Sensing Pathway: Gene Identification via Genome-wide siRNA Screen; conditions: RAW264.7 macrophages, IL-1a HTRF, actives lie on both sides, screened at 100 nM (by protocol), cells primed 5 h with Pam3CSK4 first;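 further: robust z of the log signal after scaling to non-targeting control siRNA wells of the plate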
Summary of the method: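 Read-out: IL-1a HTRF on supernatant, divided by plate negative-control median ×100, log-transformed and converted to robust z-score. Cells were RAW264.7 given 100 nM siRNA, Pam3CSK4-primed 5 hours, then LipidA-transfected 24 hour.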

Sequence | z-score
GGGCAGAACUGCAUGAGAATT against Acp1 | -0.176 (inactive)
GGGCACACAUAUGACCGUUTT against Rrad | 0.261 (inactive)
GCCUCCUACUGGUUCCAAATT against Commd7 | 2.05 (active)
GGAACUUUCCUUUUUUGUCTT against Serpinb5 | 0.889 (inactive)
GGUGAUCAAUCCUCUAAUATT against Eid2 | 2.61 (active)
GAUGUUCUGCAUCUACUUUTT against Olfr545 | 1.46 (inactive)
GGUACCAUUCGUUCAAACCTT against 3830406C13Rik | 0.416 (inactive)
GGUUCCUAAGGAUGAACUUTT against Akr1c14 | -0.186 (inactive)
GGCAACAUGCGGACAACAUTT against Trim14 | -0.42 (inactive)
GCCUAUUGUAGUGUUACAUTT against Cyp2c67 | -0.887 (inactive)
GCAAAGGUUCUAGUUGAUATT against Cct2 | -0.585 (inactive)
GCCUCCUAUCCUGGGAAGATT against Prss3 | 2.54 (active)
GGUUUAACUAGAAUUUGGUTT against Cyp2ab1 | 1.75 (inactive)
GGAAACAUUGUCAUCAUGATT against Olfr1299 | -0.787 (inactive)
GGAGCUGUGAGCAUUACUGTT against Cenpm | -1.89 (inactive)
CCUGAUGGAUGAUGAAUCATT against Trap1a | -1.42 (inactive)
GGCGAACAGAGAGAGUUAGTT against 4921524J17Rik | 0.677 (inactive)
UGCCUCAAUCAUAAGUCCCTT against Olfr730 | -0.551 (inactive)
GCUUUUAGAAUAAAGCUGATT against Fgl2 | 0.75 (inactive)
GGCUGGUAAUUCACUUAAUTT against Kcnk2 | -2.54 (active)
CCAACACUAUUACUGUAAATT against Arg2 | 0.159 (inactive)
GCUGUUGUUCAAUGCCCUGTT against Olfr392 | -0.616 (inactive)
GGCAACUUGGGAGUUUCACTT against Kcnab1 | 1.41 (inactive)
GGCUAUGACAAUGCCUACATT against Maged2 | 0.00495 (inactive)
GGGAGUGCCUUUAAAACACTT against Satb1 | 0.882 (inactive)
GGAUGAUCUUGGUGUACACTT against Tmem91 | 3.04 (active)
GCUGACUAAGGCUUGUAAUTT against Hrnr | -0.194 (inactive)
CAGCUGAGAUUGAUGGCCATT against Olfr313 | -0.6 (inactive)
GGAGCUGUUUCCAGUUCAGTT against Tomm40 | -1.12 (inactive)
GCAGUAAGCUUUUGCUAAATT against Zfp334 | 1.26 (inactive)
